Laboratory results taken from PubChem BioAssay AID1069 (NMMLSC, 2008).
Values without a mark were called inactive. Activity calls are given as the source filed them.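 How the source made its calls: active means high combined rank on largest and smallest cell-count-weighted shift across three tests, rank score above 45, floors 50 and 25 (some results past the limit were not filed as active); inactive means the rest.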

Assay: LNCaP granularity increase inducers, single-point recheck – cell-based, side scatter shift, flow cytometry, confirmation (AID 1069);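 further: LNCaP human prostate cancer cells in low-serum medium with charcoal-stripped FBS; percent of cells with raised granularity gated so DMSO controls show 10%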
Conditions: LNCaP differentiation, 4 d, at 100 µM, hits give high values
In the case of Cc1nc(NCCNC(=O)c2ccco2)c2c(C)c(C)sc2n1, the side scatter shift is reported as 24.1%.
Cc1ccc2c(c1)c1c(n2CC(O)CNC(CO)(CO)CO)CCCC1 (stereo not drawn) showed a side scatter shift of 34.3%.
For CCc1ccc(-c2nc(CN3CCCC(C(=O)NCCc4ccc(OC)c(OC)c4)C3)c(C)o2)cc1 (stereo not drawn), the side scatter shift was 25%.
CCCOc1ccccc1C1CC(=O)Nc2cc3c(cc21)OCO3 (stereo not drawn) showed a side scatter shift of 16.7%.
In the case of O=C(NCCCN1CCN(c2ccc(F)cc2)CC1)c1cccc(N2CCCC2=O)c1, the side scatter shift is reported as 51.9% (active).
Compound O=C(CN1CCC(n2nnc3cc(F)ccc32)CC1)Nc1ccc2c(c1)CCC2 has a side scatter shift of 6.2%.
With O=C(c1ccc2c(c1)OCCO2)N1CCCCC1 the side scatter shift was 7.7%.
In the case of Cn1nc(-c2ccc(Cl)cc2)c2cc(C(=O)NCCCN3CCCC3)sc21, the side scatter shift is reported as 31.6% (active).
With Cn1cc(CNC(=O)C2c3ccccc3Oc3ccccc32)cn1 the side scatter shift was 7.3%.
Compound COc1ccc(N2CCN(c3oc(COc4ccccc4Cl)nc3C#N)CC2)cc1 has a side scatter shift of 24.8%.
Compound Cc1oc(-c2ccc(Cl)cc2)nc1CN1CCC(C(=O)N2CCc3ccccc3C2)CC1 has a side scatter shift of 44.4%.
With Cc1oc(-c2ccccc2F)nc1CN1CCC(C(=O)NCc2cccnc2)CC1 the side scatter shift was 8.3%.
Work on Cc1ccccc1-c1nc(CN2CCC(C(=O)O)CC2)c(C)o1 yielded a side scatter shift of 3.7%.
With O=C(C1CCN(S(=O)(=O)c2cccc3nsnc23)CC1)N1CC=C(c2ccccc2)CC1 the side scatter shift was 25.9%.
Compound CCn1c(=O)cc(SCC(=O)N2CCN(C3CCCCC3)CC2)c2ccccc21 has a side scatter shift of 16.7%.
For Oc1ccccc1CNc1nc2ccccc2n1CCN1CCCCC1, the side scatter shift was 22.7%.
Work on Cc1ccccc1-c1nc(CN2CCC(C(=O)NCCCN3CCCC3)CC2)c(C)o1 yielded a side scatter shift of 40%.
Work on CCOC(=O)N1CCN(CC(=O)Nc2cc(C)nn2-c2nc3ccccc3s2)CC1 yielded a side scatter shift of 19.3%.
Compound Cc1cc(=O)c2ccccc2[nH]1 has a side scatter shift of 11.2%.
For O=C(Cn1cc2c(n1)CCCC2)NCCCN1CCN(c2ccccc2F)CC1, the side scatter shift was 56.4% (active).
With O=C(Cn1c(=O)[nH]c2ccsc2c1=O)NC1CCCCCC1 the side scatter shift was 2.5%.
Compound Cc1ccccc1-c1nc(CN2CCC(C(=O)NCc3ccco3)CC2)c(C)o1 has a side scatter shift of 41.1%.
For CCn1c(=O)cc(SCC(=O)NCCN2CCN(Cc3ccccc3)CC2)c2ccccc21, the side scatter shift was 70.2% (active).
COc1ccc(-c2noc(CCC(=O)NCCCN3CCC(Cc4ccccc4)CC3)n2)cc1 showed a side scatter shift of 21.7%.
In the case of CCCS(=O)(=O)N1CCCC(C(=O)NCCCN2CCN(c3ccc(F)cc3)CC2)C1 (stereo not drawn), the side scatter shift is reported as 8.2%.
Cc1ccc(C(=O)/C=C/Nc2cccc(O)c2)cc1 gave a side scatter shift of 35.3%.
For Oc1c(CN2CCCCC2)cc(COCc2ccccc2)c2cccnc12, the side scatter shift was 5.7% (active).
Compound CCS(=O)(=O)N1CCC(C(=O)NCCCN2CCN(c3ccccc3F)CC2)CC1 has a side scatter shift of 13.3%.
In the case of Cc1ccc(Nc2cc(=O)n(C3CCCCC3)c(=O)[nH]2)cc1C, the side scatter shift is reported as 0%.
O=C(NCCCN1CCN(c2ccccc2F)CC1)C1CCCN(S(=O)(=O)c2cnc[nH]2)C1 (stereo not drawn) gave a side scatter shift of 7.3%.
COc1ccc(S(=O)(=O)CCC(=O)O)cc1 showed a side scatter shift of 16.3%.
With CC1(C)CC(=O)c2cc(OCC(=O)NCCCN3CCN(c4ccc(F)cc4)CC3)ccc2O1 the side scatter shift was 5.9%.
In the case of COc1ccccc1CNC(=O)C1CCN(Cc2nc(-c3cccc(Cl)c3)oc2C)CC1, the side scatter shift is reported as 33.3%.
Compound CCOC(=O)C1CCN(S(=O)(=O)c2ccc(-c3nc4ccccc4s3)s2)CC1 has a side scatter shift of 25.7%.
Compound CN(C(=O)c1ccccn1)c1nnc(-c2cccnc2)s1 has a side scatter shift of 8.3%.
Work on c1ccc(CSc2nnc(-c3cccs3)n2Cc2ccco2)cc1 yielded a side scatter shift of 20%.
CCn1c(=N)n(CC(O)COc2cccc(C)c2)c2ccccc21 (stereo not drawn) gave a side scatter shift of 0%.
With CN(CCNC(=O)C1CC(=O)N(c2ccc(F)c(Cl)c2)C1)Cc1ccccc1 (stereo not drawn) the side scatter shift was 62% (active).
